The values that follow come from PubChem BioAssay (NCATS).

“And” between values parts separate entries of the source, which are not always exact repeats. Equal entries are not always repeated. Inconclusive results are not listed. The source holds several records for some structures; these can differ, active in one and inactive in another. The source made the active and inactive calls. Unless noted, calls come from the whole dose curve; as a rule, active = well fitted curve in the direction sought with a large enough effect; inconclusive = small, poorly fitted or top-dose-only effect, or another doubt; inactive = no such curve, though single readings can be large; an effect the other way counts as inactive or inconclusive.

Experiment [1] can be described thus: qHTS assay for small molecule agonists of the antioxidant response element (ARE) signaling pathway measured by Nrf2-dependant transcriptional activity - cell viability counter screen (AID 720653; active = well fitted curve in the direction sought with a large enough effect in the repeat runs; an effect the other way counts as inactive or inconclusive; note: % is set by controls: 0 for no effect and ±100 for the full control effect). The note with it: ARE-bla HepG2 viability, CellTiter-Glo ATP luminescence, 16 h; max response: stronger effect = lower value. An outline of the steps:
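Cytotoxicity counter screen: intracellular ATP quantified by CellTiter-Glo luminescence in the same ARE-bla HepG2 plates, after 16 h compound exposure and a 2 h beta-lactamase substrate step.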
(Quantitative high-throughput screening tests each substance at several concentrations.)

The nature of experiment [2]: qHTS assay for cell viability of HEK293 cells (AID 743288). Note: % is set by controls: 0 for no effect and ±100 for the full control effect; nearly all actives have a fitted effect of over 50% in size. The note with it: ATP luminescence (CellTiter-Glo), 18 h; max response: stronger effect = lower value. An outline of the steps: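 Parental HEK293 cells were seeded at 2,000 cells/well, rested at least 5 h at 37 C, then exposed to compounds in DMSO for 18 h at 37 C. Viability was read as ATP-dependent luciferase luminescence after 30 min at room temperature.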

A short description of experiment [3]: qHTS assay for cell viability of the p53RE-bla HCT-116 cell line (AID 743292). Note: % is set by controls: 0 for no effect and ±100 for the full control effect; nearly all actives have a fitted effect of over 55% in size. In outline: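 In this qHTS counter-screen, metabolically competent p53RE-bla HCT-116 cells were counted via their ATP content. Compounds were applied for 16 h at 37 C and luciferase-coupled luminescence was measured.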
Experiment [4] is described as follows: qHTS profiling of the MIPE4 collection as inhibitors of Plasmodium falciparum (3D7) proliferation (AID 743344; call rule not given here;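 note: scaled between DMSO vehicle wells and 0.29 µM artemisinin as full inhibition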). The conditions noted are these: P. falciparum 3D7 in erythrocytes, SYBR Green DNA fluorescence, 72 h; at 28.5 µM (top of the series) unless noted. An outline of the steps: (§1)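 Erythrocytes infected with P. falciparum (0.3% parasitemia, 2.5% hematocrit) incubated with compounds 72 h at 37 C, 5% CO2. Lysis with saponin/Triton buffer containing SYBR Green I, overnight at room temperature in the dark; DNA fluorescence (485/535 nm) normalised to 0.29 uM artemisinin and DMSO.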

Experiment [5] in a line: qHTS profiling of the MIPE4 collection as inhibitors of Plasmodium falciparum (DD2) proliferation (AID 743345; call rule not given here). The note with it: P. falciparum Dd2 in erythrocytes, SYBR Green DNA, 72 h; at 28.5 µM (top of the series) unless noted. In outline: as §1
Experiment [6] is described as follows: qHTS profiling of the MIPE4 collection as inhibitors of Plasmodium falciparum (DD2) proliferation (Rep 2) (AID 743346; call rule not given here). The note with it: P. falciparum Dd2 in erythrocytes, SYBR Green DNA, 72 h; at 28.5 µM (top of the series) unless noted. In outline: as §1
A short description of experiment [7]: qHTS profiling of the MIPE4 collection as inhibitors of Plasmodium falciparum (HB3) proliferation (AID 743347; call rule not given here;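 note: plate controls were DMSO vehicle wells for no effect and artemisinin wells for full effect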). The conditions noted are these: P. falciparum HB3 in erythrocytes, SYBR Green DNA, 72 h; at 28.5 µM (top of the series) unless noted. In outline: as §1
Experiment [8] in a line: High-throughput drug toxicity screening in the BPDCN cell line Gen2.2 (AID 1224824; call rule not given here;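 note: cells exposed to compounds for 48 h before reading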). The note with it: Gen2.2 BPDCN cells; at 45.8 µM (top of the series) unless noted. An outline of the steps: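 Gen2.2 cells (500/well) in phenol red-free RPMI with 10% FBS were exposed to compounds for 48 h at 37 °C, 5% CO2. Viability was read by CellTiter-Glo luminescence and normalized to DMSO (100%) and 9.2 uM bortezomib (0%).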

The nature of experiment [9]: High-throughput drug toxicity screening in the BPDCN cell line Cal-1 (AID 1224825; call rule not given here). The conditions noted are these: Cal-1 BPDCN cell viability, qHTS; at 45.8 µM (top of the series) unless noted. An outline of the steps: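 500 Cal-1 cells/well, RPMI + glutamine + 10% FBS (phenol red-free); cpd added by pin tool; 48 h, 37C, 5% CO2; CTG 15 min RT, lumi read. Normalised: DMSO 100%, bortezomib 9.2 uM 0%.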

A short description of experiment [10]: qHTS assay for measurement of the activity of small molecule inhibitors on Zika virus induced Caspase-3 activity in human iPSC derived neural progenitor cells (hNPCs) (AID 1224857). Note: nearly all actives have a fitted effect of over 65% in size. Note: potency is the fitted concentration of half-maximal effect. An outline of the steps: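 Quantitative HTS format: human iPSC neural progenitors, 1 h compound pretreatment, ZIKV 2 FFU/cell for 6 h at 37 C. Percent inhibition derived from luminescent caspase-3/7 signal between uninfected and infected controls.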

A short description of experiment [11]: qHTS assay for measurement of the activity of small molecule inhibitors on Zika virus induced Caspase-3 activity in human astrocytoma cells (AID 1224859).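 Note: plate controls were ZIKV-infected untreated cells for no effect and uninfected cells for full effect.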 An outline of the steps: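 Readout is luminescence from Caspase-Glo 3/7 added after a 6 h ZIKV infection (2 FFU/cell) of compound-pretreated (1 h) SNB-19 cells; data expressed as % inhibition versus uninfected and infected wells.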

Experiment [12] is described as follows: qHTS Screen of the MIPE 4.0 Collection Against Ewings Sarcoma (RDES) (AID 1259252). Note: nearly all actives have a fitted effect of over 35% in size. Note: potency is the fitted concentration of half-maximal effect. An outline of the steps: (§2)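 CellTiter-Glo luminescence after 48 h compound exposure (titration) gave viability; percent activity used DMSO-treated cells as no inhibition and medium-only wells as full inhibition. Cells grown in RPMI/5% FBS, dosed 4 h post-seeding.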
Experiment [13] in a line: qHTS Screen of the MIPE 4.0 Collection Against Ewings Sarcoma (EW8) (AID 1259255).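 For viability: 100% = DMSO-treated cells and 0% = medium-only wells without cells.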 Note: nearly all actives have a fitted effect of over 35% in size. Note: potency is the fitted concentration of half-maximal effect. In outline: as §2
In experiment [14] the target is T1, Hexokinase-4 (Homo sapiens) + Glucokinase regulatory protein (Homo sapiens) (UniProt P35557+Q14397). The experiment in a line: qHTS assay for inhibitors of recombinant human GCK-GKRP interaction: Diaphorase-coupled assay (AID 743205). In outline:
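GST-GCK (10 nM) with FLAG-GKRP (10 nM), 5 mM glucose and 0.4 mM ATP in pH 7.6 Hepes; compounds preincubated 20 min with substrate. G6PDH/diaphorase coupling converts resazurin to resorufin, read kinetically (ex 525/em 590 nm) for 30 min.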

For experiment [15], the target named is T1, Hexokinase-4 (Homo sapiens) + Glucokinase regulatory protein (Homo sapiens). Briefly: qHTS assay for inhibitors of recombinant human GCK-GKRP interaction: ADP-Glo assay (AID 743206).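 Note: plate controls were DMSO plus enzyme for no effect and no enzyme for full effect.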 An outline of the steps:
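GST-GCK and FLAG-GKRP (15 nM each in the dispensed mix, with 2 uM S6P) react with 0.4 mM ATP and 5 mM glucose (final) in Hepes pH 7.6 for 60 min at room temperature. ADP is measured by ADP-Glo luminescence.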

Experiment [16] shares this target. The experiment in a line: qHTS assay for inhibitors of recombinant human GCK-GKRP interaction: HTRF assay (AID 743207).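 Note: 0% = DMSO with GCK present and -100% = DMSO wells lacking GCK.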 In outline: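 GST-GCK and FLAG-GKRP (5 nM each) were combined with 2 uM S6P in pH 7.1 Hepes/MgCl2/KCl/DTT buffer, then compound and anti-FLAG XL665/anti-GST K antibodies were added. After 60 min at room temperature, HTRF 665/615 nm emission was read.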

Experiment [17] in a line: qHTS Assay for Identifying Gametocytocidal Compounds (AID 743244).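 Note: % is set by controls: 0 for no effect and ±100 for the full control effect; actives lower the fluorescent signal which means gametocytes are killed.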 The conditions noted are these: P. falciparum 3D7 stage III-V gametocytes, alamarBlue, 72 h; max response: stronger effect = lower value. In outline:
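A resazurin-based viability read-out was applied to mature P. falciparum gametocytes: 72 h compound treatment, then 24 h dye incubation, with falling fluorescence signalling gametocytocidal effect.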

T1 sequence (P35557 whole entry, looked up): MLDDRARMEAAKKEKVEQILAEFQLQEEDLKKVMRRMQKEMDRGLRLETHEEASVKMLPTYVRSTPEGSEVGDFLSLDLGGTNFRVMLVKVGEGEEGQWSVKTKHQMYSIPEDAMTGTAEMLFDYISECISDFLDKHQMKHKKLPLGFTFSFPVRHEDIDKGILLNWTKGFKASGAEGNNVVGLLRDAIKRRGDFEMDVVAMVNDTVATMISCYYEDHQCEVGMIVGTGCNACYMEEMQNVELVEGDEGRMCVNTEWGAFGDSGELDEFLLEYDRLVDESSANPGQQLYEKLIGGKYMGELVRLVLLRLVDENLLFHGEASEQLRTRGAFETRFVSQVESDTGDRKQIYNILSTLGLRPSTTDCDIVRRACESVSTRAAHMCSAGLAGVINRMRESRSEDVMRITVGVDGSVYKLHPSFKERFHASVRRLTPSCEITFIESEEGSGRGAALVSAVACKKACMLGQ
T1 sequence (Q14397 whole entry, looked up): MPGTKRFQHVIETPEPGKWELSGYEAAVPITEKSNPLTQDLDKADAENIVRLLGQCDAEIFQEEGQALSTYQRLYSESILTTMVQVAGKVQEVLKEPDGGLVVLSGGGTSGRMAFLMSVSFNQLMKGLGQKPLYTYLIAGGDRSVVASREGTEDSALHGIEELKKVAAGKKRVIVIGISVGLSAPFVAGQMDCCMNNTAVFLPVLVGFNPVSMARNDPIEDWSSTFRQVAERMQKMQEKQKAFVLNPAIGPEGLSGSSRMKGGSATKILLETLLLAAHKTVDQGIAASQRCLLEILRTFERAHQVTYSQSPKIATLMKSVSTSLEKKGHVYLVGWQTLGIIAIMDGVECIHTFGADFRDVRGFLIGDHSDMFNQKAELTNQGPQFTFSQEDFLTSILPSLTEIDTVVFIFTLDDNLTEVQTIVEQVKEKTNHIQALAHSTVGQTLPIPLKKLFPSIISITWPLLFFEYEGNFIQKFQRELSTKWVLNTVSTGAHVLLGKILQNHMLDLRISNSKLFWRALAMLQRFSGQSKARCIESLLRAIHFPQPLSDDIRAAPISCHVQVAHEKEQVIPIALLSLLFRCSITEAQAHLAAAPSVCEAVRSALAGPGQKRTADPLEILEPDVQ

Take `CS(=O)(=O)OCCCCOS(C)(=O)=O`: the max response in [1] is -5.06% (inactive) and -4.65% (inactive) and 2.24% (inactive); in experiment [2], -9.44% (inactive) and 3.38% (inactive) and -6.4% (inactive). For the same compound, the Potency result in experiment [3], in experiment [10], in experiment [11], in experiment [12] and in experiment [13] was “inactive” each time. In addition, the parasite growth, % of DMSO control in experiment [4] worked out at 89.8%. In [5], this compound gave a parasite growth remaining, % of DMSO control (lower = more inhibition) of 77.1%. The parasite growth, % of control (lower = inhibition) in [6] amounted to 79.3%. The compound also registered a growth, % of control in experiment [7] of 106%. Moreover, the cell viability, % of control (lower = more cytotoxic) in [8] came out at 84.6%. The compound further showed a viability (% of control) in experiment [9] of 62.5%.
Take `CCN(CC)CCOc1ccc(Cc2ccccc2)cc1`: the parasite growth, % of DMSO control in experiment [4] stood at 58.8%. This compound also had a parasite growth remaining, % of DMSO control (lower = more inhibition) in [5] of 74.1%. This compound also returned a parasite growth, % of control (lower = inhibition) in [6] of 36.4%. This compound registered a growth, % of control in [7] of 84.7%. Besides, in experiment [8], the cell viability, % of control (lower = more cytotoxic) was found to be 158%. In experiment [9], the viability (% of control) came to 100%. Moreover, the Potency result in experiment [10] and in [11] was “inactive” each time. Besides, the Potency in experiment [12] was 18.7 µM (active).
`CCCCCCCCOc1ccccc1C(=O)Nc1ccc(C(=O)OCC[N+](C)(CC)CC)cc1` gave a parasite growth, % of DMSO control in experiment [4] of 9.2%. For the same compound, the parasite growth remaining, % of DMSO control (lower = more inhibition) in experiment [5] was determined as 5.8%. The compound also came in with a parasite growth, % of control (lower = inhibition) in experiment [6] of 26.3%. In addition, the growth, % of control in [7] is 8.46%. Besides, the cell viability, % of control (lower = more cytotoxic) in experiment [8] amounted to 52.3%. Besides, the viability (% of control) in experiment [9] stood at 14.9%. In addition, the Potency is 16.6 µM (active) and inactive in experiment [10]; 16.6 µM (active) in [13]. Also, the Potency result in [11] and in experiment [12] was “inactive” in each case.
As to `OC(CN1CCN(c2cccc(Cl)c2)CC1)C(c1ccccc1)c1ccccc1` (stereo not given), the outcome in experiment [14], in [15] and in experiment [16] was inactive. Further, the max response in experiment [17] is 26.8% (inactive). This compound gave a parasite growth, % of DMSO control in [4] of 42.2%. In addition, the parasite growth remaining, % of DMSO control (lower = more inhibition) in experiment [5] stood at 90.9%. Moreover, in experiment [6], the parasite growth, % of control (lower = inhibition) is 66%. In experiment [7], this compound displayed a growth, % of control of 47%. Moreover, the cell viability, % of control (lower = more cytotoxic) in experiment [8] is 319%. In addition, in experiment [9], the viability (% of control) stood at 88.8%. In addition, the Potency result in experiment [10], in [11] and in [12] was “inactive” each time.
